The full ranking holds about 81,000 sequences; the median of “one-hybrid fitness for binding parS DNA” is about -0.17, and the highest 2% start at about 0.51. The full list was thinned out, with the highest values kept by preference.
B1: Caulobacter ParB omega fusion; a variant is named by its letters at X, in order, B8GW30 (parent)
chain: MESVVVGEPGMSEGRRGLGRGLSALLGEVDAAPAQAPGEQLGGSREAPIEILQRNPDQPRRTFREEDLEDLSNSIREKGVLQPILVRPSPDTAGEYQIVAGERAWRAAQRAGLKTVPIMVRELDDLAVLEIGIIENVQRADLNVLEEALSYKVLMEKFERTQENIAQTIGKSXSHVANXMRLLXLPDEVQSYLVSGELTAXHARAIAAAADPVALAKQIIEGGLSVRETEALARKAPNLSAGKSKGGRPPRVKDTDTQALESDLSSVLGLDVSIDHRGSTGTLTITYATLEQLDDLCNRLTRGI

Variants of: B1
Assay: one-hybrid fitness for binding parS DNA (scaled: cognate 1, non-cognate 0); higher = stronger binding
Details: with parS DNA site
In short: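 Pre- and post-selection plasmids were Illumina-sequenced, three replicate libraries were pooled, and any variant with under 10 reads was removed. The libraries were Caulobacter ParB with four specificity codons randomised, selected in E. coli USO through a HIS3 reporter whose site is 19 bp from the promoter. Cells grew 48 hours at 37°C on M9 without histidine, with 0.1 mM IPTG and 5 mM 3-AT. Fitness is the log change in variant-to-wild-type read ratio, rescaled against cognate and non-cognate.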

Variant | one-hybrid fitness for binding parS DNA
STTT | ≤ 0.2
WKGT | ≤ 0.2
SGKS | ≤ 0.2
RITI | ≤ 0.2
RPPG | ≤ 0.2
RDPG | ≤ 0.2
RAIG | 0.871
RAPD | ≤ 0.2
RAIF | ≤ 0.2
RAPH | ≤ 0.2
RCPG | 0.81
RAPG | 0.569
RAIH | ≤ 0.2
NVNI | ≤ 0.2
DVVY | ≤ 0.2
LLTC | ≤ 0.2
GHGR | ≤ 0.2
HSMG | ≤ 0.2
RQEF | 0.206
ATMR | ≤ 0.2
RSAS | 0.998
RSAD | ≤ 0.2
RCAP | ≤ 0.2
RCAS | 1.01

Variant | one-hybrid fitness for binding parS DNA
RPAS | ≤ 0.2
RSAP | ≤ 0.2
NQVG | ≤ 0.2
TRNP | ≤ 0.2
TIYS | ≤ 0.2
IDLD | ≤ 0.2
SILM | ≤ 0.2
LWSP | ≤ 0.2
SLKT | ≤ 0.2
GRNC | ≤ 0.2
RPYS | ≤ 0.2
RCRS | 0.877
RCYS | 1
RCRD | ≤ 0.2
RCYP | ≤ 0.2
RSRD | ≤ 0.2
RSRS | 0.913
RPRS | ≤ 0.2
RSRN | 0.416
SCVM | ≤ 0.2
FTPD | ≤ 0.2
ALCC | ≤ 0.2
WPLG | ≤ 0.2
IPVF | ≤ 0.2

Variant | one-hybrid fitness for binding parS DNA
FYHT | ≤ 0.2
RINY | 0.513
RIDY | 0.396
RPNY | ≤ 0.2
RIDD | ≤ 0.2
RIDH | 0.231
RINS | 0.923
RIND | 0.258
RINH | 0.284
RIDS | 0.987
TGRK | ≤ 0.2
MPPM | ≤ 0.2
WDNC | ≤ 0.2
KSER | ≤ 0.2
STLE | ≤ 0.2
DQQL | ≤ 0.2
GHWC | ≤ 0.2
KPDR | ≤ 0.2
TRSC | ≤ 0.2
NTIS | ≤ 0.2
RGCA | ≤ 0.2
RWCA | 0.317
RMCA | 0.633
RPCA | ≤ 0.2

Variant | one-hybrid fitness for binding parS DNA
RTCA | 0.572
RSCA | 0.579
RCCA | 0.677
RNCA | 0.348
RKCA | 0.503
QSLF | ≤ 0.2
QAWS | ≤ 0.2
ATLF | ≤ 0.2
PAPL | ≤ 0.2
PDPW | ≤ 0.2
DFDR | ≤ 0.2
QQYT | ≤ 0.2
KPHF | ≤ 0.2
DHCA | ≤ 0.2
RHCA | 0.55
LGTH | ≤ 0.2
RQTP | ≤ 0.2
RQTG | 1.01
RQTM | 0.331
RQTC | 0.966
RQTQ | ≤ 0.2
RQTS | 0.984
RQTH | ≤ 0.2
RQTT | 0.929

Variant | one-hybrid fitness for binding parS DNA
RQTK | ≤ 0.2
RQTF | 0.211
RQTD | 0.217
RQTN | 0.43
KANM | ≤ 0.2
NRAG | ≤ 0.2
PIVT | ≤ 0.2
QDIR | ≤ 0.2
IPSC | ≤ 0.2
PVWG | ≤ 0.2
CTRC | ≤ 0.2
QFWR | ≤ 0.2
VWSI | ≤ 0.2
QVFN | ≤ 0.2
RFNC | 0.94
RFDC | 0.793
NFDC | ≤ 0.2
AFNC | ≤ 0.2
RFDF | ≤ 0.2
RFNE | ≤ 0.2
PPHC | ≤ 0.2
DNGY | ≤ 0.2
RIYQ | ≤ 0.2
RIHQ | ≤ 0.2

Variant | one-hybrid fitness for binding parS DNA
RILR | ≤ 0.2
RINM | 0.381
RIYC | 0.964
RIHC | 0.977
RINF | 0.201
RIYR | ≤ 0.2
RILC | 0.97
RIHK | ≤ 0.2
RINC | 0.955
RILM | 0.333
RNGM | ≤ 0.2
LKKY | ≤ 0.2
QVQI | ≤ 0.2
YEHV | ≤ 0.2
QGHV | ≤ 0.2
HFFL | ≤ 0.2
LRSA | ≤ 0.2
AADE | ≤ 0.2
CFNA | ≤ 0.2
WWKS | ≤ 0.2
ECSL | ≤ 0.2
PWPM | ≤ 0.2
PHSN | ≤ 0.2
LVPK | ≤ 0.2

Variant | one-hybrid fitness for binding parS DNA
MIPM | ≤ 0.2
QNKH | ≤ 0.2
NKQR | ≤ 0.2
RIDC | 0.866
RICP | ≤ 0.2
RISP | 0.209
RIRQ | ≤ 0.2
RISH | 0.259
RIDQ | ≤ 0.2
RICC | 0.92
RIRC | 0.847
RIDK | ≤ 0.2
RISC | 0.969
RIRF | 0.247
RICF | 0.282
QALV | ≤ 0.2
MYER | ≤ 0.2
ARTT | ≤ 0.2
ANKV | ≤ 0.2
AYCY | ≤ 0.2
ALWS | ≤ 0.2
ECMV | ≤ 0.2
RYVC | 0.907
RYKR | ≤ 0.2

Variant | one-hybrid fitness for binding parS DNA
RYKC | 0.752
RYVQ | ≤ 0.2
RYVF | ≤ 0.2
RYKM | 0.369
TTLV | ≤ 0.2
RFFF | ≤ 0.2
NFAT | ≤ 0.2
DFAT | ≤ 0.2
RFAT | 0.79
RFFT | 0.582
RFFM | ≤ 0.2
QAHK | ≤ 0.2
TRYI | ≤ 0.2
RYVN | 0.364
RYKD | ≤ 0.2
RYKP | ≤ 0.2
RYKS | 0.793
RYVY | 0.357
RYYY | 0.462
RYVH | 0.253
RYVS | 0.976
RYKY | 0.514
TITP | ≤ 0.2
LFYR | ≤ 0.2

Variant | one-hybrid fitness for binding parS DNA
HYYD | ≤ 0.2
DGDR | ≤ 0.2
RIDP | ≤ 0.2
RIDN | 0.388
RINR | ≤ 0.2
RIDG | 0.831
RING | 1.03
RINE | ≤ 0.2
QLMK | ≤ 0.2
SRNE | ≤ 0.2
GGVR | ≤ 0.2
RMWD | ≤ 0.2
RSWD | ≤ 0.2
RCWS | 1.09
RCWN | 0.401
RMWP | ≤ 0.2
RPWS | ≤ 0.2
RSWP | ≤ 0.2
RMWS | 1.05
RSWS | 0.989
PQAF | ≤ 0.2
RMKV | ≤ 0.2
CHNG | ≤ 0.2
TAAQ | ≤ 0.2

Variant | one-hybrid fitness for binding parS DNA
SDSD | ≤ 0.2
GVLC | ≤ 0.2
RKVA | 0.527
RKKA | 0.846
TGNL | ≤ 0.2
DKAR | ≤ 0.2
AWNT | ≤ 0.2
KHTD | ≤ 0.2
YNPS | ≤ 0.2
QHAY | ≤ 0.2
RQLF | 0.241
RTFG | 1.01
RTFK | ≤ 0.2
RTAH | 0.21
RTAM | 0.311
RTAG | 1
RTFY | 0.479
TEAR | ≤ 0.2
CSDF | ≤ 0.2
IWPL | ≤ 0.2
CTLY | ≤ 0.2
PPSK | ≤ 0.2
YQCG | ≤ 0.2
CLKA | ≤ 0.2

Variant | one-hybrid fitness for binding parS DNA
DLVA | ≤ 0.2
NLVA | ≤ 0.2
RLVA | 0.567
RLKA | 0.796
ALKA | ≤ 0.2
LHAG | ≤ 0.2
QGGK | ≤ 0.2
TMSY | ≤ 0.2
QLMM | ≤ 0.2
SQKG | ≤ 0.2
RSVC | 0.775
RPVC | ≤ 0.2
REVC | ≤ 0.2
RSVH | ≤ 0.2
RCVC | 0.965
RSVD | ≤ 0.2
AWDA | ≤ 0.2
HGSI | ≤ 0.2
DKKR | ≤ 0.2
SPNA | ≤ 0.2
LWAR | ≤ 0.2
VAPG | ≤ 0.2
RNFR | ≤ 0.2
RNAY | 0.359

Variant | one-hybrid fitness for binding parS DNA
RNFG | 0.662
RNFY | ≤ 0.2
RNAR | ≤ 0.2
RNAG | 0.853
NIRE | ≤ 0.2
HAKP | ≤ 0.2
CTSH | ≤ 0.2
HSAT | ≤ 0.2
REAF | ≤ 0.2
LGNC | ≤ 0.2
RMVG | 0.971
RMKG | 0.929
RMVL | ≤ 0.2
RMKP | ≤ 0.2
RMKR | ≤ 0.2
RMVK | ≤ 0.2
FQCR | ≤ 0.2
TNCV | ≤ 0.2
IAED | ≤ 0.2
TLGD | ≤ 0.2
IMTY | ≤ 0.2
HASR | ≤ 0.2
WPLT | ≤ 0.2
RVGW | 0.209

Variant | one-hybrid fitness for binding parS DNA
RLHD | ≤ 0.2
RLSC | 0.98
RLSH | 0.266
RLLY | 0.505
RLCR | ≤ 0.2
RLSP | ≤ 0.2
RLCY | 0.485
RLCC | 0.995
RLLK | ≤ 0.2
RLHC | 0.973
RLLC | 1
RLHN | 0.442
QRLD | ≤ 0.2
GQHW | ≤ 0.2
KKGT | ≤ 0.2
PNTI | ≤ 0.2
NASI | ≤ 0.2
HCLN | ≤ 0.2
